# In PubChem BioAssay AID1985 (Southern Research Specialized Biocontainment Screening …, 2009):
# Out of some 2,300 compounds screened, about 1,000 (43%) were called active. No rule for the calls is given here. So high a share suggests a set chosen from earlier hits. This is one part of the list. Entries with a potency or affinity are not part of this list.
# Assay: modified counter assay using GFP fluorescence, PhoP regulon inhibitor project, dose response (AID 1985)
# Conditions: S. Typhi, 4 h; series mostly up to 150 µM
row,Structure (SMILES),outcome
1,CCOC(=O)C(NC(C)=O)(OCc1ccc(F)cc1)C(F)(F)F (centres undefined),inactive
2,Cc1nn(Cc2ccccc2Cl)c2sc(C(=O)Nc3ccccc3N3CCOCC3)cc12,inactive
3,O=C1SC(c2ccccc2)=C/C1=C\N1CCCCC1,inactive
4,CC(C)C(NS(=O)(=O)c1cccc2nsnc12)C(=O)N1CCn2c1nc1ccccc12 (centres undefined),inactive
5,Nc1[nH]c(=O)ncc1F,inactive
6,O=C1c2cccnc2C(=O)N1c1ccccc1-c1ccccc1,inactive
7,Cc1ccc(-n2c(=O)c3sccc3n(CC(=O)NC3CCCCC3)c2=O)cc1,inactive
8,Cc1ccc2c(c1)c1c(n2CC(O)CN2CCC(C)CC2)CCCC1 (centres undefined),inactive
9,COCCNC(=O)c1cccc(OC2CCN(Cc3ccccc3C)CC2)c1,inactive
10,C[N+]1(C)C2CCC1CC(OC(=O)c1ccccc1)C2 (centres undefined),inactive
11,CCN(CC)C(=O)C1CCN(Cc2ccc(Br)cc2)CC1,inactive
12,N=c1c(C(=O)NCC2CCCO2)cc2c(=O)n3ccccc3nc2n1Cc1ccc(Cl)cc1 (centres undefined),inactive
13,CCOc1ccc(NC(=O)CN(C)S(=O)(=O)c2cccs2)cc1,inactive
14,Cc1ncc(CC(=O)n2cc(C(=O)c3cc(F)ccc3O)cn2)s1,inactive
15,CN(C)C(=O)CC12CC3CC(C1)CC(CC(=O)N(C)C)(C3)C2,inactive
16,Nc1cc2c3c(cccc3c1)C(=O)N(CCN1CCCC1)C2=O,inactive
17,CC[C@H](C)[C@@H](CN[C@H](C)CNC)NCCC(c1ccccc1)c1ccccc1,inactive
18,O=C(Cn1c(=O)oc2ccccc21)N1CCN(c2ccc(N3CCOCC3)nn2)CC1,inactive
19,CCn1c(O)c(N=NC(=O)CNC(=O)/C=C/c2ccco2)c2ccccc21,inactive
20,Cc1c(CCN)ccc2c1[nH]c1ccccc12,inactive
21,Cc1c(C=O)c2ccccn2c1C(=O)c1ccccc1,inactive
22,O=C(N/N=C/c1c(Cl)nc2ccccn2c1=O)c1cccnc1,inactive
23,Oc1ccc(-c2nc3ncccn3c2Nc2ccc3c(c2)OCCO3)cc1,inactive
24,CC(C)CC(c1nnnn1Cc1ccco1)N1CCN(c2cccc(Cl)c2)CC1 (centres undefined),inactive
25,COc1cccc(C2=NO[C@@H]3C(=O)N(Cc4ccccc4)C(=O)[C@H]23)c1OC,inactive

row,Structure (SMILES),outcome
1,CCOC(=O)/C=C1/N(C)c2ccccc2C1(C)C,inactive
2,Cc1ccc(N/N=C/c2ccncc2)cc1,inactive
3,COc1ccc(/C=N/NC2=NCCCCC2)c(OC)c1,inactive
4,Cc1cc(N/N=C/c2ccc(F)cc2)nc(NCc2ccccc2)n1,inactive
5,COc1ccc(/C=N/Nc2cc(C)nc3ccccc23)cc1,inactive
6,CC(Oc1ccc(/C=N/NC(=O)Cc2cccc3ccccc23)cc1)C(=O)O (centres undefined),inactive
7,CCOC(=O)c1c(C)sc2c1N(C(C)=O)c1cc(Cl)ccc1S2,inactive
8,CCCC1(c2ccccc2)NC(=O)N(CC(=O)Nc2ccccc2C(F)(F)F)C1=O (centres undefined),inactive
9,O=C1C2C3C=CC(CC3)C2C(=O)N1/N=C/c1ccc(O)cc1 (centres undefined),inactive
10,CCN(CC)S(=O)(=O)c1ccc(/C(O)=C(\C#N)c2nc3ccccc3n2C)cc1,inactive
11,CCN(CC)CCn1c(NCc2cc(OC)ccc2OC)nc2ccccc21,inactive
12,Cn1c(-c2ccc(CN3CCCCC3)o2)nc2ccccc21,inactive
13,COc1ccc(CNc2nc3ccccc3n2C)c(O)c1,inactive
14,Cc1cccc(NS(=O)(=O)c2ccc3c(c2)OCCO3)c1,inactive
15,CC1(C)N=C(N)NC(Nc2cccc(Br)c2)=N1,inactive
16,CCN(CC)CC#CC(C)OCOCC#CCOC (centres undefined),inactive
17,CNc1ccc(SC#N)cc1,inactive
18,O=C(CCn1cccc1)Nc1ccc(OC(F)(F)F)cc1,inactive
19,COc1ccc(NC2=Nc3ccccc3CC2)cc1,inactive
20,NC1=NC2(CCCCC2)n2c(nc3ccccc32)N1,inactive
21,Cc1ccc(C(=O)NCC(=O)NCCc2ccc(S(N)(=O)=O)cc2)s1,inactive
22,CCN1C(=O)N/C(=C/c2cc(C)n(Cc3ccccc3)c2C)C1=O,inactive
23,N=c1ccccn1CC(O)COc1ccccc1 (centres undefined),inactive
24,Cc1c(Cl)cccc1NC(=O)C1CCN(S(C)(=O)=O)CC1,inactive
25,Cc1ccc(N(C(=O)c2sc(C)nc2C)C(C(=O)NCc2ccco2)c2ccccc2)cc1 (centres undefined),inactive

row,Structure (SMILES),outcome
1,Fc1cccc(Cl)c1CSc1ccc(-c2ccco2)nn1,inactive
2,CC(=O)Nc1ccc(NC(=O)CSc2ccc(-c3ccco3)nn2)cc1,inactive
3,COc1ccccc1NC(=O)Cn1c(=O)n(CCc2c[nH]c3ccccc23)c(=O)c2cccnc21,inactive
4,Cc1ccc(C)c(NC(=O)CSc2nnc([C@@H](N)Cc3c[nH]c4ccccc34)o2)c1,inactive
5,Cc1cccc(OCC(=O)Nc2nonc2NC(=O)COc2cccc(C)c2)c1,inactive
6,CC(C)CC(=O)N1CCN(C(=O)CCC2CCCC2)CC1,inactive
7,CC(C)c1ccc(C2C(C#N)=C(N)Oc3c2oc(CO)cc3=O)cc1 (centres undefined),inactive
8,CNS(=O)(=O)c1cc(OC)ccc1OC,inactive
9,C#CC[N+]1(CC#Cc2ccc(C#CC[N+]3(CC#C)CCOCC3)cc2)CCOCC1,inactive
10,Nc1c(-c2ccccc2)sc2ccc3ccccc3[n+]12,inactive
11,CCc1ccc(Nc2n[n+](-c3ccccc3)c(-c3c(Cl)cccc3Cl)s2)cc1,inactive
12,C(=N\Nc1nc2ccccc2[nH]1)/c1ccc2ncccc2c1,inactive
13,COC(=O)CC1C(=O)NCCN1C(=O)CSc1nc2ccc([N+](=O)[O-])cc2s1 (centres undefined),inactive
14,O=C(O)COc1ccc(/C=C/c2nc3ccc([N+](=O)[O-])cc3s2)cc1,inactive
15,O=C(N/N=C/c1cccnc1)c1ccc([N+](=O)[O-])cc1Cl,inactive
16,Cc1cccc(NC(=O)c2ccccc2Br)n1,inactive
17,Cc1cc(=O)n2nc(N3CCCC(C(=O)NC4CCCCC4C)C3)sc2n1 (centres undefined),inactive
18,COC(=O)c1ccc(Cn2cnc3ccccc3c2=O)cc1,inactive
19,CCCCn1c(NCc2ccccc2NS(=O)(=O)c2ccc(C)cc2)nc2ccccc21,inactive
20,N#CCCn1c2ccccc2c2nc3ccccc3nc21,inactive
21,O=S(=O)(Nc1c(S(=O)(=O)c2ccccc2)c2nc3ccccc3nc2n1C1CCCCC1)c1ccccc1,inactive
22,Cc1cccc(S(=O)(=O)c2c(N)n(/N=C/c3ccccc3)c3nc4ccccc4nc23)c1,inactive
23,CCCCn1c(NS(=O)(=O)c2ccc(C)cc2)c(S(=O)(=O)c2ccccc2)c2nc3ccccc3nc21,inactive
24,CCOC(=O)CSc1nc(-c2ccccc2)nc2ccccc12,inactive
